# Assay results taken from PubChem BioAssay (Tox21).
# Results filed as inconclusive are left out. Active and inactive are the calls of the source. Calls come from the whole dose curve; as a rule, active = well fitted activation curve with a large enough effect in the signal ratio in the repeat runs (not every such curve was filed as active); inconclusive = weak or mixed curves; inactive = flat fitted curve, though single readings scatter; the % refers to the signal ratio.
# Assay: qHTS assay to identify small molecule agonists of the TGF-beta/Smad signaling pathway (AID 1346859)
# Conditions: SBE-bla HEK293T, TGF-beta/Smad beta-lactamase reporter, 5 h; series mostly up to 76.8 µM; activation: at the top concentration
# Description: U.S. Tox21 Program National Center for Advancing Translational Sciences [NCATS] NIH Chemical Genomics Center [NCGC] U.S. Environmental Protection Agency [EPA] National Institutes of Environmental Health Sciences [NIEHS] National Toxicology Program [NTP] U.S. Food and Drug Administration [FDA] Tox21 Assay Overview: Transforming growth factor beta (TGF-beta) superfamily consists of a large number of structurally related dimeric proteins that act as hormones or local mediators in regulating a wide range of biological functions. This superfamily includes TGF-betas themselves, the bone morphogenetic proteins (BMPs) and the activins. These ligands induce oligomerization of serine/threonine receptor kinases and phosphorylate the cytoplasmic signaling molecules of Smad protein family. CellSensor SBE-bla HEK 293T cell line (Life Technologies, Carlsbad, CA), responsive to TGF-beta was used to screen Tox21 10K compound library for identification of agonists/antagonists of the Smad signaling pathway. This cell line contains a beta-lactamase reporter gene under control of the Smad binding element (SBE) stably integrated into HEK 293T cells.
# Tox21 Assay Protocol Summary: SBE-bla HEK 293T cells were dispensed at 4,000/well in 6 uL of assay medium into black wall/clear-bottom 1536-well plates using a Multidrop Combi (ThermoFisher Scientific, Waltham, MA) dispenser. After the assay plates were incubated at 37 C and 5% CO2 for an overnight, 23 nL of compounds dissolved in DMSO, positive controls or DMSO only was transferred to the assay plate by a Pintool station (Kalypsys, San Diego, CA). The assay plates were incubated at 37 C and 5% CO2 for 5 hr. One uL of LiveBLAzer B/G FRET substrate (Life Technologies) was added using a Flying Reagent Dispenser (Aurora Discovery, San Diego, CA) and the plates were incubated at room temperature for 2 hr. Fluorescence intensity (405 nm excitation, 460 nm and 530 nm emissions) was measured using an Envision plate reader (PerkinElmer, Shelton, CT).
# % is set by controls: 0 for no effect and ±100 for the full control effect.
SMILES,activation,outcome
O=Cc1ccc(Cl)cc1,1.02% (inactive),
CCCCCCCCCCCCCCCCCl,0.675% [at 15.8 µM] (inactive),
c1cnc2cc3c(cc2n1)C1CNCC3C1,0.195% [at 35.3 µM] (inactive),
CN(C)c1ccc2nc3ccc(=[N+](C)C)cc-3sc2c1,,inactive
O=C1CC2(CCCC2)CC(=O)N1CCCCN1CCN(c2ncccn2)CC1,,inactive
O=C(O)c1cccc(C(=O)O)c1,,inactive
O=C(O)CCc1ccccc1,0.226% (inactive),
CCC(C)(Oc1ccc(C2(c3ccc(OC(C)(CC)C(=O)O)cc3)CCCCC2)cc1)C(=O)O (stereo not given),1.36% [at 35.3 µM] (inactive),
CC1=CC(=O)c2ccccc2C1=O,-6.92% [at 35.3 µM] (inactive),
N[C@@H]1CONC1=O,-0.407% [at 35.3 µM] (inactive),
C=CC(=O)OCCCCCCCC,1.89% (inactive),
C/C=C/c1ccc(OCC)c(O)c1,,inactive
CCCCOCCOC(=O)c1ccccc1C(=O)OCCOCCCC,,inactive
O=C(O)c1cc(Cl)cc(Cl)c1,0.462% (inactive),
C1COC(NC(C2CC2)C2CC2)=N1,1.65% [at 35.3 µM] (inactive),
CCn1cc(C(=O)O)c(=O)c2cc(F)c(N3CCNC(C)C3)c(F)c21 (stereo not given),-0.14% [at 35.3 µM] (inactive),
CC(C)(C)NCC(O)c1cc(O)cc(O)c1 (stereo not given),0.265% [at 35.3 µM] (inactive),
OCCOCCN1CCN(C(c2ccccc2)c2ccc(Cl)cc2)CC1 (stereo not given),,inactive
CCCCCCCCCCCCc1ccccc1O,,inactive
Nc1nc2ccccc2[nH]1,,inactive

SMILES,activation,outcome
Cc1ccnc2c1NC(=O)c1cccnc1N2C1CC1,,inactive
O=C(O)c1cn(-c2ccc(F)cc2)c2cc(N3CCNCC3)c(F)cc2c1=O,,inactive
OCC(CO)N[C@H]1C[C@](O)(CO)[C@@H](O)[C@H](O)[C@H]1O,-0.306% [at 35.3 µM] (inactive),
Cc1occc(=O)c1OC(=O)C(C)C,0.768% (inactive),
COC(c1ccccc1)(c1ccccc1)[C@H](Oc1nc(C)cc(C)n1)C(=O)O,-1.77% [at 35.3 µM] (inactive),
COc1cc(C(=S)N2CCOCC2)ccc1O,0.564% [at 35.3 µM] (inactive),
Cc1cccc([N+](=O)[O-])c1C(=O)O,-1.6% (inactive),
O=C(Oc1ccccc1)c1ccccc1O,,inactive
NCCO,,inactive
CCN(CC)CCOc1ccc(/C(=C(\Cl)c2ccccc2)c2ccccc2)cc1,,inactive
Cc1cccc2n[nH]nc12,,inactive
CCN(CC)C(=S)SSC(=S)N(CC)CC,,inactive
O=C(O)CP(=O)(O)O,1.69% [at 35.3 µM] (inactive),
Cc1scc2c1N(C(=O)CN1CCN(C)CC1)c1ccccc1NC2=O,-0.14% [at 35.3 µM] (inactive),
CC(=O)CC(C)=O,-6.56% (inactive),
c1ccc2c(c1)CCCC2C1=NCCN1 (stereo not given),3.13% [at 35.3 µM] (inactive),
CCn1c2ccccc2c2cc(N)ccc21,-5.16% (inactive),
Nc1nc(=S)c2[nH]cnc2[nH]1,,inactive
O=C(Cl)c1cccc(C(=O)Cl)c1,,inactive
c1ccc2cc3c(ccc4ccccc43)cc2c1,4.86% (inactive),
